# PubChem BioAssay (NCATS)
# Records with an inconclusive call do not appear. Entries that show only a call come without a potency. The source made the active and inactive calls. Calls follow the shape of the dose curve; as a rule, active = well fitted curve in the direction sought with a large enough effect; inconclusive = small, poorly fitted or top-dose-only effect, or another doubt; inactive = no such curve, though single readings can be large; an effect the other way counts as inactive or inconclusive.
# Legend:
# [1] = qHTS of pediatric cancer cell lines to identify multiple opportunities for drug repurposing: Primary screen for DAOY cells (AID 1347090); details: DAOY medulloblastoma viability, CellTiter-Glo luminescence, 48 h; series mostly up to 46 µM; also: nearly all actives have a fitted effect of over 55% in size
# Summary of the method: (§1)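 Cell viability, CellTiter-Glo luminescence; 500-1,000 cells/well, 8- or 11-point titration, 48 h compound exposure at 37 degrees C, 5% CO2. Controls: DMSO neutral, bortezomib 2.3 µM final as positive.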
# [2] = qHTS of pediatric cancer cell lines to identify multiple opportunities for drug repurposing: Primary screen for SJ-GBM2 cells (AID 1347091); details: SJ-GBM2 viability, CellTiter-Glo luminescence, 48 h; series mostly up to 46 µM
# Summary of the method: as §1
# [3] = qHTS of pediatric cancer cell lines to identify multiple opportunities for drug repurposing: Primary screen for A673 cells (AID 1347092); details: A673 Ewing sarcoma viability, CellTiter-Glo ATP luminescence, 48 h; series mostly up to 46 µM; also: nearly all actives have a fitted effect of over 45% in size; also: potency is read from the fitted curve at half-maximal effect
# Summary of the method: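 A673 cells (500-1,000 cells/well) were treated 48 hours at 37 degrees C with compounds at 11-point (0.78 nM to 46 µM) or 8-point (0.59 nM to 46 µM) dilutions. Viability read by CellTiter-Glo luminescence; concentration-response curves fitted.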
# [4] = qHTS of pediatric cancer cell lines to identify multiple opportunities for drug repurposing: Primary screen for BT-37 cells (AID 1347094); details: BT-37 viability, CellTiter-Glo luminescence, 48 h; series mostly up to 57.3 µM
# Summary of the method: (§2)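 Viability was measured as metabolically active cells after 48 hours of treatment, read by CellTiter-Glo luminescence. Compounds were tested at multiple final concentrations, giving concentration-response curves.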
# [5] = qHTS of pediatric cancer cell lines to identify multiple opportunities for drug repurposing: Primary screen for U-2 OS cells (AID 1347096); details: U-2 OS viability, CellTiter-Glo luminescence, 48 h; series mostly up to 46 µM; also: nearly all actives have a fitted effect of over 50% in size
# Summary of the method: (§3)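 Cells (500-1,000/well) rested 5 h, then received compounds for 48 h; metabolically active cells were measured by CellTiter-Glo luminescence. Final concentrations spanned up to 46 µM (MIPE, 11-point) or 0.59 nM-46 µM (NPC, 8-point) in primary screens, 11-point in follow-ups.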
# [6] = qHTS of pediatric cancer cell lines to identify multiple opportunities for drug repurposing: Primary screen for Saos-2 cells (AID 1347097); details: Saos-2 viability, CellTiter-Glo ATP luminescence, 48 h; series mostly up to 46 µM; also: nearly all actives have a fitted effect of over 40% in size; also: potency is read from the fitted curve at half-maximal effect
# Summary of the method: as §2
# [7] = qHTS of pediatric cancer cell lines to identify multiple opportunities for drug repurposing: Primary screen for SK-N-SH cells (AID 1347098); details: SK-N-SH viability, CellTiter-Glo luminescence, 48 h; series mostly up to 57 µM; also: nearly all actives have a fitted effect of over 65% in size; also: potency is read from the fitted curve at half-maximal effect
# Summary of the method: as §3
# [8] = qHTS of pediatric cancer cell lines to identify multiple opportunities for drug repurposing: Primary screen for NB1643 cells (AID 1347099); details: NB1643 neuroblastoma viability, CellTiter-Glo luminescence, 48 h; series mostly up to 46 µM; also: nearly all actives have a fitted effect of over 50% in size; also: potency is read from the fitted curve at half-maximal effect
# Summary of the method: as §2
# [9] = qHTS of pediatric cancer cell lines to identify multiple opportunities for drug repurposing: Primary screen for NB-EBc1 cells (AID 1347095); details: NB-EBc1 neuroblastoma viability, CellTiter-Glo luminescence, 48 h; series mostly up to 46 µM
# Summary of the method: as §2
# [10] = qHTS of pediatric cancer cell lines to identify multiple opportunities for drug repurposing: Primary screen for SK-N-MC cells (AID 1347093); details: SK-N-MC viability, CellTiter-Glo luminescence, 48 h; series mostly up to 46 µM
# Summary of the method: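 Metabolically active cells were quantified by ATP-dependent luminescence (CellTiter-Glo, 15 min at room temperature) following 48 h treatment. Cells had been plated at 500-1,000 per well and settled for 5 h beforehand.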
SMILES,outcome [1],outcome [2],Potency [3],outcome [4],outcome [5],Potency [6],Potency [7],Potency [8],outcome [9],outcome [10]
O=C(O)c1c(O)c(-c2ccccc2)nc2ccccc12,inactive,inactive,inactive,inactive,inactive,inactive,inactive,inactive,–,–
O=C(O)c1ccccc1NCCc1ccccc1,inactive,inactive,inactive,inactive,inactive,inactive,inactive,inactive,inactive,–
Nc1ccccc1N,–,inactive,15.4 µM (active),–,–,30.6 µM (active),–,30.6 µM (active),–,–
CCC(C(=O)O)c1ccc(N2Cc3ccccc3C2=O)cc1 (centres undefined),inactive,inactive,inactive,inactive,inactive,inactive,inactive,inactive,inactive,inactive
CCOCCOC(=O)/C=C/c1ccc(OC)cc1,inactive,inactive,inactive,inactive,inactive,inactive,inactive,inactive,inactive,inactive
Cc1ccc(N)cc1O,–,inactive,30.6 µM (active),–,–,–,31.4 µM (active),–,–,–
